Measured values as given in PubChem BioAssay (Tox21).
Calls of active or inactive are those of the source. The call rests on the fitted dose curve; in most records, active means well fitted curve in the direction sought with a large enough effect in the repeat runs; inconclusive means weak or mixed curves; inactive means flat fitted curve, though single readings scatter.

Assays:
[1] = qHTS assay to test for compound auto fluorescence at 535 nm (green) in HEK293 cells (AID 720680)
[2] = qHTS assay to test for compound auto fluorescence at 460 nm (blue) in HEK293 cell free culture (AID 720681)
How it was run: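 Compounds were added to cell-free DMEM with 10% FBS and fluorescence read directly. The blue channel used 405 nm excitation and 460 nm emission, with triamterene as the reference fluorophore.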

[3] = qHTS assay to test for compound auto fluorescence at 535 nm (green) in HEK293 cell free culture (AID 720682)
How it was run: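 Read-out: 485/535 nm fluorescence intensity, calibrated against fluorescein. Medium only (DMEM + 10% FBS, no cells); test compound or DMSO vehicle added by pintool before plate reading.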

[4] = qHTS assay to test for compound auto fluorescence at 590 nm (red) in HEK293 cell free culture (AID 720683)
How it was run: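 Cell-free wells of DMEM with 10% FBS received compound, and intrinsic fluorescence was read at excitation/emission 540/590 nm. Values expressed as equivalence to Rose Bengal sodium.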

[5] = qHTS assay to test for compound auto fluorescence at 590 nm (red) in HepG2 cell free culture (AID 720684)
How it was run: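 Compound was pinned into wells holding MEM with 10% FBS and no cells, and red fluorescence was read at Ex/Em 540/590 nm. Signal is expressed as auto fluorescence equivalency relative to Rose Bengal sodium.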

[6] = qHTS assay to test for compound auto fluorescence at 460 nm (blue) in HepG2 cell free culture (AID 720685)
How it was run: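 Compound (23 nL) or DMSO pinned into cell-free MEM with 10% FBS; blue fluorescence read at 405/460 nm excitation/emission, expressed as auto-fluorescence equivalency to triamterene.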

[7] = qHTS assay to test for compound auto fluorescence at 535 nm (green) in HepG2 cell free culture (AID 720686)
[8] = qHTS assay to test for compound auto fluorescence at 460 nm (blue) in HepG2 cells (AID 720687)
How it was run: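 HepG2 cells in MEM with 10% FBS, attached overnight at 37 C, were exposed to compound or DMSO for 1 hr at 37 C, 5% CO2. Blue fluorescence was read at 405/460 nm, with triamterene as reference fluorophore.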

Measured: Potency

CC=O
inactive: all assays above

CC(C)(C)CC(C)(C)c1ccccc1O
inactive: all assays above

C[C@@H]1CC[C@H]2C(C)(C)[C@H]3C[C@@]12CC[C@@]3(C)O
inactive: all assays above

CCCCCCCC/C=C\CCCCCCCC(=O)NCc1ccc(O)c(OC)c1
inactive: all assays above

CCCCCCCCCCCCOC(=O)c1cc(O)c(O)c(O)c1
inactive: all assays above

Clc1ccccc1CN1CCc2sccc2C1
inactive: all assays above

CC(=O)Nc1ccc(O)cc1
not listed: [8]
inactive: all other assays above

COC(=O)C1=C(C)NC(C)=C(C(=O)OCCCN2CCC(c3ccccc3)(c3ccccc3)CC2)C1c1cccc([N+](=O)[O-])c1 (stereo unspecified)
not listed: [8]
inactive: all other assays above

O=C(O)c1cccc(Cl)n1
not listed: [8]
inactive: all other assays above

CO[C@H]1C=CO[C@@]2(C)Oc3c(C)c(O)c4c(O)c(cc(O)c4c3C2=O)NC(=O)/C(C)=C\C=C/[C@H](C)[C@H](O)[C@@H](C)[C@@H](O)[C@@H](C)[C@H](OC(C)=O)[C@@H]1C
not listed: [8]
inactive: all other assays above

COc1cccc(CCc2ccccc2OCC(CN(C)C)OC(=O)CCC(=O)O)c1 (stereo unspecified)
not listed: [8]
inactive: all other assays above

CC1=C(/C=C/C(C)=C/C=C/C(C)=C/C(=O)Nc2ccc(O)cc2)C(C)(C)CCC1
not listed: [8]
inactive: all other assays above

CCCSS/C(CCO)=C(\C)N(C=O)Cc1cnc(C)nc1N
not listed: [8]
inactive: all other assays above

NC(=O)c1nc(-c2cccc(-c3cc(F)ccc3OCC(F)(F)C(F)(F)F)c2)n[nH]1
inactive: all assays above

CCCCCCCC/C=C\CCCCCCCC(=O)OCCOC(=O)CCCCCCC/C=C\CCCCCCCC
not listed: [8]
inactive: all other assays above

CCCCCCC(C)OC(=O)COc1nc(F)c(Cl)c(N)c1Cl (stereo unspecified)
not listed: [8]
inactive: all other assays above

ClC/C=C\CCl
not listed: [8]
inactive: all other assays above

O=C1C=CC(=O)N1c1ccccc1
inactive: all assays above

CN(C)CCCN1c2ccccc2CCc2ccccc21
inactive: all assays above

CC(C)(C)c1cc(/C=C2\SC(=N)NC2=O)cc(C(C)(C)C)c1O
inactive: all assays above

C=C[C@](C)(O)CC[C@@H]1[C@@]2(C)CCCC(C)(C)[C@@H]2CC[C@@]1(C)O
inactive: all assays above

CCN(CC)CCOc1ccc(C(O)(Cc2ccc(Cl)cc2)c2ccc(C)cc2)cc1 (stereo unspecified)
inactive: all assays above

Cn1cnc2ncnc(N)c21
inactive: all assays above

Cc1cc(Nc2ccc(O)cc2)ccc1N
inactive: all assays above

COc1cc(C=C2CCC/C(=C\c3ccc(O)c(OC)c3)C2=O)ccc1O
not listed: [8]
inactive: all other assays above

CCCCCCCCCCCCCC[n+]1ccccc1
not listed: [8]
inactive: all other assays above
